Results reported in PubChem BioAssay AID1224858 (National Center for Advancing Translational Sciences (NCATS), 2016).
Inconclusive results are not listed. Active and inactive are the calls of the source. Calls come from the whole dose curve; as a rule, active = well fitted inhibition curve with a large enough effect; inconclusive = small, poorly fitted or top-dose-only effect; inactive = no such curve, though single readings can be large or run the other way.

Test: Confirmation assay for measurement of the activity of small molecule inhibitors on Zika virus induced Caspase-3 activity in human astrocytes
Settings: ZIKV-induced caspase-3/7 luminescence, 6 h; series mostly up to 46.1 µM; activity, negative = inhibition: at the top concentration
Description: National Center for Advancing Translational Sciences [NCATS] Johns Hopkins University School of Medicine Florida State University Assay Overview: Increase in the Caspase-3 activity indicates an activation of apoptosis cell death pathway caused by Zika virus infection in certain types of neuronal cells including human neural progenitor cells (hNPCs), astrocytes, and astrocytoma cell line (SNB-19). This cell-based caspase-3 activity assay measures the increased caspase-3 activity in the human astrocytes after a 6-hour Zika virus infection with a luminescence readout. A decrease in the luminescence signal in this assay by small molecule treatment indicates an inhibitory effect of that small molecule on the Zika virus induced caspase-3 activity that may correlate with its effect on reduction of Zika virus caused cell death.
Assay Protocol Summary: The medium for astrocytes contains AM basal medium (ScienCell, Cat.# 1801), AGS (ScienCell, Cat.# 1801), 10% FBS, and 1% Pen/Strep. A Caspase-Glo 3/7 assay kit (catalog number G8092; Promega, Madison, WI) was used to detect caspase-3 activity induced by Zika virus infection in human cells. The reagent mixture was reconstituted as described in the protocol from the manufacturer. Polystyrene tissue culture treated and PDL coated white plates were obtained from Greiner Bio-One (Monroe, NC). Cells were seeded in 384- or 1536-well assay plates and cultured at 37 C with 5% CO2 for 16 to 20 hours. The typical cell seeding density in the 1536-well plate assay is 350 cells/well in 3 ul medium for astrocytes in tissue culture treated plates. Compounds were added to cells and incubated for one hour before addition of ZIKV solution to cells (2 FFU/cell). After incubation at 37 C with 5% CO2 for 6 hours, the reagent mixture of Caspase-Glo 3/7 assay kit was added to each well, followed by incubation at room temperature for 30 minutes. The luminescence intensity of the assay plates was measured using a ViewLux plate reader (PerkinElmer). Data were normalized by using the cell-containing wells without ZIKV as a negative control (0% induction of caspase 3/7 activity) and wells containing ZIKV infected cells (Caspase-3 activity induced) as a positive control (100% induction of caspase 3 activity). The percentage inhibitions of the increased Caspase-3 activity by small molecule inhibitors were then calculated.
For `Oc1ccc([C@H]2CNCc3c2ccc(O)c3O)cc1O`, the “activity, negative = inhibition” value was -21.6% (inactive). In the case of `Cc1ccc([N+](=O)[O-])[c]2c1[O][Hg]2`, the Potency is reported as 7.74 µM (active). With `COC1(CS(=O)c2ccccc2)CCN(CCc2c[nH]c3ccc(F)cc23)CC1` (stereo not drawn) the “activity, negative = inhibition” value was 21.6% (inactive). With `CC(C)[N+](C)(CCC(C(N)=O)(c1ccccc1)c1ccccc1)C(C)C` the “activity, negative = inhibition” value was 3.8% (inactive). In the case of `CC(O)CN1CCN(CC(=O)[O-])CCN(CC(=O)[O-])CCN(CC(=O)[O-])CC1.[Gd+3]` (stereo not drawn), the “activity, negative = inhibition” value is reported as 16.8% (inactive). With `CC(C)N[C@@H]1CCn2c(=O)[nH]c3cccc(c32)[C@@H]1O` the “activity, negative = inhibition” value was -6.93% (inactive). For `O=C1CCC[C@@H]2[C@H]3CCCN4CCC[C@@H](CN12)[C@@H]34`, the “activity, negative = inhibition” value was -2.18% (inactive). In the case of `O=S(=O)(CC1CS1)c1ccc(Oc2ccccc2)cc1` (stereo not drawn), the “activity, negative = inhibition” value is reported as -16.3% (inactive). In the case of `O=c1c2ccccc2[se]n1-c1ccccc1`, the Potency is reported as 7.74 µM (active). With `COP(=S)(OC)SCN1C(=O)c2ccccc2C1=O` the “activity, negative = inhibition” value was 11.5% (inactive). For `CC(C)[C@H]1C(=O)N[C@H](CO)Cc2c[nH]c3cccc(c23)N1C`, the “activity, negative = inhibition” value was -6.86% (inactive). For `O=C(Nc1ccc(Br)cc1)c1cc(Br)cc(Br)c1O`, the Potency was 6.15 µM (active). With `O=C1C=CC[C@@H]2[C@H]3CCCN4CCC[C@@H](CN12)[C@@H]34` the “activity, negative = inhibition” value was 6.06% (inactive).
